# Test results as given in article PMC11062922 (Nature Chemical Biology, 2023).
# Where two headings read alike, the source gives them in different places.
# How the values were obtained:
# Set-up in all cases: species or system human, MV4-11 + K-562 + COLO205 + SK-N-BE2 + OVCAR-8
# BMPR2 = details: read-out: apparent Kd, compound concentrations: 100 nM and 1000 nM (sheet 'Samples'), n = 1
# ILK = details: read-out: apparent Kd, n = 1
# RPS6KA5 = details: read-out: apparent Kd, n = 1
# ADCK3 = details: read-out: apparent Kd, compound concentrations: 100 nM and 1000 nM (sheet 'Samples'), n = 1
# VDAC3 = details: read-out: apparent Kd, n = 1
# NEK3 = details: read-out: apparent Kd, n = 1
# LIMK1 = details: read-out: apparent Kd, n = 1
# COX5A = details: read-out: apparent Kd, n = 1
# CLK2 = details: read-out: apparent Kd, compound concentrations: 100 nM and 1000 nM (sheet 'Samples'), n = 1
# DCTPP1 = details: read-out: apparent Kd, compound concentrations: 100 nM and 1000 nM (sheet 'Samples'), n = 1
# STRADA = details: read-out: apparent Kd, n = 1
# TBK1 = details: read-out: apparent Kd; compound concentrations:100 nM and 1000 nM (sheet 'Samples'); n = 1
# PI4KA = details: read-out: apparent Kd, compound concentrations: 100 nM and 1000 nM (sheet 'Samples'), n = 1
# PRKX;PRKY = details: read-out: apparent Kd, n = 1
# ACOX1 = details: read-out: apparent Kd; compound concentrations: 100 nM and 1000 nM (sheet 'Samples'), CATDS: 0.16885310198044201; n = 1
# CDK13 = details: read-out: apparent Kd; compound concentrations: 100 nM and 1000 nM (sheet 'Samples'), CATDS: 1.7118564959648301E-2; n = 1
# GRK6 = details: read-out: apparent Kd, n = 1
# PRKDC = details: read-out: apparent Kd; compound concentrations: 100 nM and 1000 nM (sheet 'Samples'), CATDS: 3.7580559894827101E-2; n = 1
# TEC = details: read-out: apparent Kd; compound concentrations: 100 nM and 1000 nM (sheet 'Samples'), CATDS: 1.92615538801734E-2; n = 1
# [1] = compound concentrations:100 nM and 1000 nM (sheet 'Samples')
smiles,measurement,setting,value
O=C(O)C(F)(F)F.O=c1[nH]ccc2nc(N[C@@H]3CCNC3)nc(Nc3ccc4c(c3)S(=O)(=O)CC4)c12 [GSK2181306A],potency estimated from few doses,BMPR2; CATDS: 3.4513086619766098E-2,68.7 nM
same,potency estimated from few doses,"ILK; compound concentrations: 100 nM and 1000 nM (sheet 'Samples'), CATDS: 7.7202242880441098E-3",2320 nM
same,potency estimated from few doses,"RPS6KA5; compound concentrations: 100 nM and 1000 nM (sheet 'Samples'), CATDS: 8.4236521656491804E-3",1550 nM
O=C1N=C(NCCCc2ccccc2)S/C1=C\c1ccc2ncccc2c1 [RO4493941-000],potency estimated from few doses,ADCK3; CATDS: 7.1008465963160003E-2,940 nM
COc1ccc(-c2cc3c(N)ncnc3o2)cc1 [GW642138X],potency estimated from few doses,"VDAC3; compound concentrations: 100 nM and 1000 nM (sheet 'Samples'), CATDS: 9.45617395095774E-2",2060 nM
CN(C)CC(O)COc1ccc(Nc2nccc(-c3cnn4nc(N5CCOCC5)ccc34)n2)cc1 (centres unmarked) [GW767488X],potency estimated from few doses,NEK3; [1],467 nM
COc1cc(Nc2nccc(N3CCC(NC(=O)c4cccc(NC(C)=O)c4)C3)n2)cc(OC)c1OC (centres unmarked) [GSK1379754A],potency estimated from few doses,"LIMK1; compound concentrations: 100 nM and 1000 nM (sheet 'Samples'), CATDS: 8.2781561075995602E-2",1830 nM
Cc1cc(-c2ccnc(Nc3cccc(C#N)c3)n2)cc(C)c1O [GSK1440913A],potency estimated from few doses,"COX5A; compound concentrations: 100 nM and 1000 nM (sheet 'Samples'), CATDS: 8.0504484678198804E-2",1300 nM
O=C(O)C(F)(F)F.O=C(O)C(F)(F)F.O=c1[nH]ccc2nc(N[C@@H]3CCCNC3)nc(Nc3ccc(S(=O)(=O)N4CCOCC4)cc3)c12.O=c1[nH]ccc2nc(N[C@@H]3CCCNC3)nc(Nc3ccc(S(=O)(=O)N4CCOCC4)cc3)c12 [GSK2177277A],potency estimated from few doses,BMPR2; CATDS: 8.2432165271610295E-3,514 nM
same,potency estimated from few doses,"COX5A; compound concentrations: 100 nM and 1000 nM (sheet 'Samples'), CATDS: 6.6138643227552996E-3",1310 nM
c1ccc(-c2n[nH]cc2Nc2ccnc3ccccc23)nc1 [GW694077X],potency estimated from few doses,CLK2; CATDS: 3.5523964233137598E-2,477 nM
same,potency estimated from few doses,DCTPP1; CATDS: 2.52871729428043E-2,1400 nM
COC(=O)c1cccc(NC(=O)NC2CCN(c3ccnc(Nc4cc(OC)c(OC)c(OC)c4)n3)C2)c1 (centres unmarked) [GSK1379767A],potency estimated from few doses,ADCK3; CATDS: 9.7786771136585404E-2,1860 nM
same,potency estimated from few doses,"VDAC3; compound concentrations: 100 nM and 1000 nM (sheet 'Samples'), CATDS: 0.107496122866376",1480 nM
COc1cc[nH]c1/C=C1\C(=O)Nc2ccc(F)c(C#CC3(O)CCNCC3)c21.Cl [RO0282986-001],potency estimated from few doses,CLK2; CATDS: 1.56056735722173E-2,360 nM
same,potency estimated from few doses,"STRADA; compound concentrations: 100 nM and 1000 nM (sheet 'Samples'), CATDS: 9.4665319729240003E-3",1660 nM
c1cnn2ncc(-c3ccnc(Nc4ccc5c(c4)OCCO5)n3)c2c1 [GW806290X],potency estimated from few doses,"NEK3; compound concentrations: 100 nM and 1000 nM (sheet 'Samples'), CATDS: 2.00420212482838E-2",2000 nM
CC(C)Oc1ccc2c(-c3ccnc(Nc4ccc(N5CCN(C)CC5)cc4)n3)cnn2n1 [GW696155X],potency estimated from few doses,LIMK1; [1],576 nM
same,potency estimated from few doses,NEK3; [1],421 nM
same,potency estimated from few doses,TBK1,621 nM
NCC(NC(=O)c1cc(-c2cn[nH]c2)c(-c2ccnc3[nH]ccc23)s1)c1ccccc1.NCC(NC(=O)c1cc(-c2cn[nH]c2)c(-c2ccnc3[nH]ccc23)s1)c1ccccc1.O=C(O)C(F)(F)F.O=C(O)C(F)(F)F (centres unmarked) [GSK1325775A],potency estimated from few doses,PI4KA; CATDS: 3.4236292814805502E-2,1310 nM
CS(=O)(=O)Nc1cccc(-c2ccc3c(NC(=O)C4CC4)n[nH]c3c2)c1 [SB-742864],potency estimated from few doses,ADCK3; CATDS: 0.16822822033669799,659 nM
CC(C)Nc1cc(-c2ccc3c(N)n[nH]c3c2)nc(N)n1 [GSK2221681A],potency estimated from few doses,PRKX;PRKY; [1],1270 nM
O=C1N=C(NCc2cccs2)O/C1=C\c1ccc2ncccc2c1 [RO4624208-000],potency estimated from few doses,DCTPP1; CATDS: 5.0969349281877803E-2,1270 nM
Cc1ccccc1C1=C(c2cn(C)c3ccccc23)C(=O)NC1=O [RO0317612-000],potency estimated from few doses,ACOX1,761 nM
same,potency estimated from few doses,"COX5A; compound concentrations: 100 nM and 1000 nM (sheet 'Samples'), CATDS: 0.16821535460753201",767 nM
CCn1c(-c2nonc2N)nc2cncc(C(=O)N3CC[C@H](N)C3)c21.Cl [SB-772077-B],potency estimated from few doses,RPS6KA5; [1],48.3 nM
Cc1occc1-c1nc(N)c(OC[C@@H](N)Cc2c[nH]c3ccccc23)cc1-c1cc2c(C)n[nH]c2cn1 [GSK1660450B],potency estimated from few doses,COX5A; [1],824 nM
same,potency estimated from few doses,VDAC3; [1],102 nM
CN(C)C(=O)/C(C#N)=C/c1ccc(-c2nc3cnc4[nH]ccc4c3n2C2CCCCC2)o1 [FM-381],potency estimated from few doses,COX5A; [1],756 nM
CC(C)N1CC(=O)N(C)c2cnc(Nc3cccc(S(=O)(=O)CCN4CCOCC4)c3)nc21 [BI00009348],potency estimated from few doses,BMPR2; CATDS: 7.5564324360796103E-2,646 nM
NS(=O)(=O)c1ccc(NC=C2C(=O)Nc3ccc4ncsc4c32)cc1 [GW589933X],potency estimated from few doses,CDK13,1700 nM
O=C1N=C(NCCc2ccccc2Cl)S/C1=C\c1ccc2ncccc2c1 [RO4498484-000],potency estimated from few doses,"PRKX;PRKY; compound concentrations: 100 nM and 1000 nM (sheet 'Samples'), CATDS: 5.9384973682941697E-2",1830 nM
Nc1nc(-c2ccc3c(N)n[nH]c3c2)cc(N2CCCC(NC(=O)c3ccccc3)C2)n1 (centres unmarked) [GSK2286775B],potency estimated from few doses,ILK; [1],1790 nM
same,potency estimated from few doses,TBK1,342 nM
Cl.Cl.NCC(NCc1ccc(-c2ccnc3[nH]ccc23)s1)c1ccccc1.NCC(NCc1ccc(-c2ccnc3[nH]ccc23)s1)c1ccccc1 (centres unmarked) [GSK1321565A],potency estimated from few doses,GRK6; [1],1600 nM
Cl.Cl.NCC(NC(=O)c1cc(-c2ccnc3[nH]ccc23)cs1)c1ccccc1.NCC(NC(=O)c1cc(-c2ccnc3[nH]ccc23)cs1)c1ccccc1 (centres unmarked) [GSK1229959A],potency estimated from few doses,"RPS6KA5; compound concentrations: 100 nM and 1000 nM (sheet 'Samples'), CATDS: 1.83168013487864E-2",1240 nM
CCC(CC)(CC)n1cnc2c(N)ncnc21 [SKF-97620],potency estimated from few doses,PI4KA; CATDS: 3.8493630683817899E-2,553 nM
same,potency estimated from few doses,PRKDC,583 nM
same,potency estimated from few doses,"STRADA; compound concentrations: 100 nM and 1000 nM (sheet 'Samples'), CATDS: 2.3464375070220901E-2",2220 nM
Cl.Cl.NC[C@H](CC1CCCCC1)NC(=O)c1ccc(-c2ccnc3[nH]ccc23)s1.NC[C@H](CC1CCCCC1)NC(=O)c1ccc(-c2ccnc3[nH]ccc23)s1 [GSK1581428A],potency estimated from few doses,RPS6KA5; [1],1340 nM
COc1cc[nH]c1/C=C1\C(=O)Nc2ccc(F)c(C#C[C@@H](O)[C@@H](N)[C@@H](C)O)c21 [RO0283120-000],potency estimated from few doses,STRADA; [1],2010 nM
COc1ccc(-n2cnc3c(N)ncnc32)cc1 [SKF-97236],potency estimated from few doses,ADCK3; CATDS: 0.16598723814203101,922 nM
Cl.Cl.Cl.c1ccc(Oc2ccc(Nc3ccnc4cc(-c5ccc(CN6CCNCC6)o5)ccc34)cc2)nc1.c1ccc(Oc2ccc(Nc3ccnc4cc(-c5ccc(CN6CCNCC6)o5)ccc34)cc2)nc1 [GW567142A],potency estimated from few doses,"GRK6; compound concentrations: 100 nM and 1000 nM (sheet 'Samples'), CATDS: 1.87269868098595E-2",1430 nM
same,potency estimated from few doses,"NEK3; compound concentrations: 100 nM and 1000 nM (sheet 'Samples'), CATDS: 1.7301178546407801E-2",1910 nM
same,potency estimated from few doses,TEC,1300 nM
same,potency estimated from few doses,"VDAC3; compound concentrations: 100 nM and 1000 nM (sheet 'Samples'), CATDS: 1.74915256837203E-2",1830 nM
